The list is not random: actives were taken first. Their share in the collection is about 3.4%.
HSP90 inh – HSP90 refolding inhibition in rabbit reticulocyte lysate; 290,000 tested, 0.91% active; luciferase refolding luminescence, 3 h; AID 1789; inhibition, % at 5.6 µM;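 active = inhibition above the screen-wide mean plus 3 SD, computed separately per campaign, cut at about 16% in these data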;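 note: 0% = DMSO wells and 100% = 60 µM geldanamycin wells; inhibitors lower the luminescence because luciferase stays unfolded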
SMARCA2 act – activators of SMARCA2 function | MG213 cells, MMTV-luciferase reporter, dexamethasone, overnight | activation, % at 9.1 µM | 370,000 tested, 1% active | AID 652017; in the data active = activation above about 7.8%;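 note: 0% = vehicle wells and 100% = reference activator wells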
AI-2 QS mod – modulators of Vibrio harveyi AI-2 quorum sensing system; 300,000 tested, 0.4% active; Vibrio harveyi JMH597 AI-2 luminescence/OD600 ratio, 9 h; active compounds read low; strain lacks LuxN and CqsS sensors; 0 = neutral-control median; AID 2094; activity change, % at 7.5 µM; in the data active = activity change below about -75%, passing the limit was not always enough;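 note: luminescence divided by OD600 gain over 9 h not by final OD600 alone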
HSF1 inhib – HSF1 inhibition; NIH3T3-HGL HSE-luciferase, MG132-induced, luminescence 8 h; active compounds read low; AID 2098; 300,000 tested, 0.77% active; activity change, negative = inhibition, % at 7.5 µM (by protocol);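 active = more than half of replicate wells show activity change below -50%, luminescence cut by over half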;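 note: luciferase reports HSF-1 transcriptional activity via heat shock element; 0% = median of DMSO wells and -100% = zero luminescence signal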
PG9 binder – small molecules binding HIV-1 gp120 antibody PG9. TR-FRET gp120-PG9 antibody binding. 360,000 tested, 0.43% active. inhibition, % at 6.7 µM. AID 624416; in the data active = inhibition above about 8.5%
FXN GAA850 act – activators of GAA850 frataxin (FXN) promoter | HEK293 lucGAA850 FXN promoter luciferase reporter, 24 h; percent of 10 µM SAHA response | activation, % at 6 µM | 360,000 tested, 0.56% active;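 active = activation above the average of all compounds screened plus 3 SD, cutoff fixed separately per campaign, cut at about 7.5% in these data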;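 note: 0% = DMSO wells and 100% = 10 µM SAHA wells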
SMARCA2 act conf – confirmation of SMARCA2 (BRM) function activators; activation, % at 9.1 µM; AID 652260; shares compounds with SMARCA2 act; MG213 cells, MMTV-luciferase with dexamethasone, luminescence, overnight; MG213 cells expressing E1A, Rb sequestered; DMSO wells 0%, reference activator 100%; 3,500 tested, 30% active;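 active = activation above its plate's cutoff, the mean activation of tested wells plus 3 SD, cut at about 7.9% in these data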
GAL4-VP16 Luc – counter-screen for SMARCA2 activators: GAL4-VP16 luciferase reporter activation; shares compounds with SMARCA2 act; HEK293 GAL4-VP16 pG5luc reporter, luciferase luminescence; scaled: DMSO wells 0%, SAHA wells 100%; activation, % at 9.1 µM; 3,500 tested, 41% active; AID 686939;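 active = activation above the solvent-only control well mean plus 3 SD, averaged across control plates, cut at about 5.2% in these data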
Numbers without * were called inactive; · = no result shown; ! = a repeat was not active.

SMILES | HSP90 inh | SMARCA2 act | AI-2 QS mod | HSF1 inhib | PG9 binder | FXN GAA850 act | SMARCA2 act conf | GAL4-VP16 Luc
O=C(NCc1ccccc1)[C@H]1CCCN1C(=O)[C@H]1CCCN1C(=O)c1ccc(F)cc1F | · | -1 | · | · | -1 | · | · | ·
Cc1c(Br)c([N+](=O)[O-])nn1C(C)C(=O)NCc1ccco1 (configuration not stated) | 8 | 0 | 3 | -1 | 0 | -3 | · | ·
Cn1ccc(C(=O)N/N=C/c2c[nH]c3ccccc23)n1 | 0 | 16* | 5 | 8 | 0 | 4 | 8.0* | 4
CC(C)CSc1nnc(-c2ccco2)n1C | · | 8.4* | · | · | · | · | 8.9* | 2
O=C(Nc1ncc(Cc2ccccc2)s1)C1CCCO1 (configuration not stated) | 9 | 12* | -31 | 16 | -2 | 2 | 11* | 8.6*
CCCCN(C(=O)c1ccccc1Cl)C(CC(C)C)c1nc2ccccc2[nH]1 (configuration not stated) | · | -4 | · | · | 0 | · | · | ·
CCOc1ccccc1NS(=O)(=O)c1ccc2c(c1)n(C)c(=O)c(=O)n2C | 0 | 12* | 32 | 2 | -3 | -1 | 3 | 1
C[C@@H]1[C@@H](O)C[C@@]2(CC(=O)c3ccccc3O2)O[C@H]1c1ccccc1 | · | 0 | · | · | · | · | · | ·
CCC(=NCc1ccco1)c1c(C(F)(F)F)[nH]n(-c2nc3ccccc3s2)c1=O | 2 | 5 | 17 | 2 | 2 | -9 | · | ·
CCC1([N+](=O)[O-])COC(C=Cc2ccccc2)OC1 (configuration not stated) | · | 9.7* | · | · | -2 | 3 | 5 | 4
COc1ccc(CCNC(=O)c2cc3c(=O)n4ccccc4nc3n(C3CCCCC3)c2=N)cc1OC | -3 | 12* | 15 | -9 | -2 | 2 | 6 | 2
COc1ccc(S(=O)(=O)N2CCCCCC2)cc1C(=O)OCC(=O)NC(N)=O | 0 | 0 | 8 | -1 | -1 | 0 | · | ·
Cc1ccc(O)c(C2=Nc3ccccc3N=C(c3cccc([N+](=O)[O-])c3)C2)c1 | 2 | 8.7* | 12 | 26 | -3 | 5 | 0 | 1
O=C(N/N=C/c1cccc2ccccc12)c1cccnc1 | 4 | 9.1* | -4 | 4 | -2 | 2 | 1 | 3
CC1(C)CCCC2(C)C(OCCO)=CC(=O)C=C12 (configuration not stated) | · | -1 | · | · | -2 | 0 | · | ·
COc1ccc(OC)c2sc(N(CCCN(C)C)C(=O)CCS(=O)(=O)c3ccccc3)nc12 | · | 9.9* | 5 | 3 | 1 | 31* | -15 | -1
CN1CCN(Cc2nc3ccccc3c(=O)n2Cc2nc(-c3ccc4ccccc4c3)cs2)CC1 | 3 | 8.2*! | 8 | 0 | -2 | -6 | 21* | 0
O=[N+]([O-])c1ccc(/C=N/N=C/c2ccc([N+](=O)[O-])o2)o1 | 1 | 19* | · | · | 0 | -11 | -14 | -2
Cc1ccc(-c2nc3c(C)cc(Br)cn3c2Cc2ccccc2C(F)(F)F)cc1 | · | 0 | · | · | 0 | · | · | ·
Cc1cc(C)cc(Nc2ccc(C(=O)O)cc2[N+](=O)[O-])c1 | -2 | -1 | 10 | -2 | 2 | 1 | · | ·
COc1ccc(C(=O)N2C(=S)NC(=O)/C2=C\c2ccc(C)cc2)cc1 | 2 | 13* | 33 | -3 | -3 | 4 | -2 | 2
CCCc1cnc(N2CCN(C(=S)NC)CC2)nc1 | -1 | 8.4* | 0 | 16 | -3 | 4 | 7 | 7.7*
COCCN1CCCc2nc(-c3ccc(Br)cc3)ccc21 | · | 11* | · | · | -1 | · | 7 | 7.8*
O=C(N/N=C/c1ccccc1[N+](=O)[O-])c1cccs1 | -2 | 2 | 38 | 39 | 1 | 5 | · | ·
COC(=O)[C@]12C[C@H](CC(=O)N3CCN(C(=O)c4ccco4)CC3)C(=O)N(CCC3=CCCCC3)C1=C[C@H](C(C)(C)C)O[C@@H]2C | · | -3 | · | · | -1 | · | · | ·

From PubChem
